The nature of assay [1]: binders of probe aFSTL3 on microarray, primary screen, stem cell growth factor project, biochemical, small-molecule microarray, fluorescence 635/667 (AID 1064).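 Also: measures binding of the biotinylated anti-FSTL3 antibody to printed compounds.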 To be noted: higher = more signal.
Assay [2] can be described thus: binders from COS7 lysate, DM2A8 probe, primary screen, torsin A project, cell lysate, small-molecule microarray, fluorescence 635/667 (AID 1065). The settings on record: higher = more signal, COS7 lysate expressing mutant human TOR1A.
Assay [3] in a line: binders of probe aFGF2 on microarray, primary screen, stem cell growth factor project, biochemical, small-molecule microarray, fluorescence 635/667 (AID 1067).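 Also: measures binding of biotinylated aFGF2 protein to printed compounds on slides; z-score merges feature fluorescence and signal-to-noise across triplicate slides.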 The settings on record: higher = more signal.
Assay [4] can be described thus: binders of probe aFGF10 on microarray, primary screen, stem cell growth factor project, biochemical, small-molecule microarray, fluorescence 635/667 (AID 1071).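 Also: score merges 667 nm spot intensity and signal to noise from triplicate slides.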 To be noted: higher = more signal.
The target in assay [5] is Neurogenic locus notch homolog protein 2 (Homo sapiens) (UniProt Q04721). Nature of the assay: Notch2 binders on small-molecule microarrays, primary screen, biochemical, small-molecule microarray, 635 nm fluorescence, stem cell growth factors (AID 1073). The settings on record: Notch2 binding, higher = more signal.
In assay [6] the target is Pro-neuregulin-1, membrane-bound isoform (Homo sapiens) (UniProt Q02297). The experiment in a line: NRG1 binders on small-molecule microarrays, primary screen, psychiatric disease protein project, biochemical, small-molecule microarray, fluorescence 635/667 (AID 1075).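 Also: score combines 667 nm spot fluorescence with signal to noise.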 To be noted: NRG1 binding, 635 nm fluorescence, higher = more signal.
Sequence of Pro-neuregulin-1, membrane-bound isoform (Homo sapiens) (Q02297 whole entry, looked up, the tested form may be a part, canonical isoform): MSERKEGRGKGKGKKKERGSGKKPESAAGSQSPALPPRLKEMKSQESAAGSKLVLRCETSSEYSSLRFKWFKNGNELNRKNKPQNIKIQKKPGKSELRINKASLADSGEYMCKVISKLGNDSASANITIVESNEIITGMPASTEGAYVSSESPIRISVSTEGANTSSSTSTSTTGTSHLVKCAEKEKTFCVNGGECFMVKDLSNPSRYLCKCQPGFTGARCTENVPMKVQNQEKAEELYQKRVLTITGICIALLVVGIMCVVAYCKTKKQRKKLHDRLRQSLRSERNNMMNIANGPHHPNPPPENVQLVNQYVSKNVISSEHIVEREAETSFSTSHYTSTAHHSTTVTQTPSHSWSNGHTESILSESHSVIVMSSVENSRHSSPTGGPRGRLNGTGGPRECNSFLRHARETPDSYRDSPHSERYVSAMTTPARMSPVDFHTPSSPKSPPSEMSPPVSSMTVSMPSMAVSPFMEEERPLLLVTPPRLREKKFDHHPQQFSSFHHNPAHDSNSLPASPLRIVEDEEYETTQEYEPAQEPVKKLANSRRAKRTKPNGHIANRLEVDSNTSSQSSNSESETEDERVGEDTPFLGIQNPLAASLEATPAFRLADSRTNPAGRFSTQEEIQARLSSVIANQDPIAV
Assay [7] relates to Neuregulin-1 EGF-like domain. The experiment in a line: binders of neuregulin-1 EGF-like domain, primary screen, biochemical, small-molecule microarray, 635 nm fluorescence (AID 1081).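 Also: binding of the protein to compounds printed on small-molecule microarray slides.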 The settings on record: small-molecule microarray binding, higher = more signal.
The nature of assay [8]: FRG1 promoter luciferase signal modulators, primary screen, FRG1 inhibition for FSHD, cell-based, C2C12 myotubes, firefly/Renilla luciferase, luminescence (AID 1084). The settings on record: higher = more signal, called active from +8 up or from −8 down.
Assay [9] can be described thus: binders of probe aFST on microarray, primary screen, stem cell growth factor project, biochemical, small-molecule microarray, fluorescence 635/667 (AID 1086).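 Also: score merges 667 nm fluorescence with signal-to-noise of each printed compound spot.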 The settings on record: higher = more signal.
The nature of assay [10]: binders of probe aHhip on microarray, primary screen, stem cell growth factor project, biochemical, small-molecule microarray, fluorescence 635/667 (AID 1087).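 Also: score merges spot fluorescence at 667nm with spot signal to noise ratio.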 The settings on record: higher = more signal.
Assay [11] has as its system PRMT1 (protein arginine N-methyltransferase 1). The experiment in a line: PRMT1 binders on small-molecule microarrays, primary screen, biochemical, small-molecule microarray, 635 nm fluorescence (AID 1088).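 Also: binding of Prmt1 protein to compounds spotted on small-molecule microarray slides.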 The settings on record: small-molecule microarray binding, higher = more signal.
A short description of assay [12]: yeast growth modulation, basal conditions, primary screen, YJM789 clinical isolate, OD600, 24 h (AID 1089).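 Also: growth of clinical yeast isolate S. cerevisiae YJM 789 seeded 1000 cells per well; test concentration not given here.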 To be noted: S. cerevisiae YJM789 growth, higher = more signal, called active from +8 up or from −8 down.
Assay [13] can be described thus: fission yeast growth modulation, primary screen, strain 972, OD600, 24 h, no modulator (AID 1090).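 Also: basal condition with compound alone and no growth modifier present; test concentration not given here.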 To be noted: S. pombe 972 growth, higher = more signal, called active from +8 up or from −8 down.
The nature of assay [14]: S. cerevisiae growth modulation with rapamycin, primary screen, strain BY4716, OD600, 96 h (AID 1091). Also: test concentration not given here. To be noted: higher = more signal, called active from +8 up or from −8 down.
The target in assay [15] is Torsin-1A-interacting protein 2 (Homo sapiens) (UniProt Q8NFQ8). Nature of the assay: LULL1 binders on small-molecule microarray, primary screen, cell lysate, human LULL1 lysate, 635/667 nm fluorescence (AID 1092).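 Also: probe is lysate of COS7 cells overexpressing human LULL1; score merges per-feature 667 nm fluorescence with signal-to-noise.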 The settings on record: hLULL1 lysate binding, 635 nm fluorescence, higher = more signal.
Sequence of Torsin-1A-interacting protein 2 (Homo sapiens) (Q8NFQ8 whole entry, looked up): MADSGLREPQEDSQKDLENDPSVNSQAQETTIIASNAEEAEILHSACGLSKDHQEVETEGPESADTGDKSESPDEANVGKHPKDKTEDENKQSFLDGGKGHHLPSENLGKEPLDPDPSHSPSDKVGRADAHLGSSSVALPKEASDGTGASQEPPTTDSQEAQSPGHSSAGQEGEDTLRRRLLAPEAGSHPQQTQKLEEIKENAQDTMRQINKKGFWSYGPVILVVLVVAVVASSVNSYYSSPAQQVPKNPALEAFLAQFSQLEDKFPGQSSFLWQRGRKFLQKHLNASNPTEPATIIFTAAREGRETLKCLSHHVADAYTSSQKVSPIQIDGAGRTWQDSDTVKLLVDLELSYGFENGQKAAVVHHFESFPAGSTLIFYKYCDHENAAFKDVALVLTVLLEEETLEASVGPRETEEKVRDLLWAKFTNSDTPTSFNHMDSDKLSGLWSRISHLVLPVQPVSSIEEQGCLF
A short description of assay [16]: E. coli growth modulation, two-sided OD650, primary screen, E. coli filamentation project, strain DRC41, 24 h (AID 1093).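 Also: MC1000 strain lacking acrAB efflux and sulA so SOS filamentation is blocked; test concentration not given here.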 To be noted: OD650, 24 h, higher = more signal, called active from +8 up or from −8 down.
Assay [17] is described as follows: small-molecule microarray binders of probe aLefty2, primary screen, biochemical, biotinylated probe, 635/667 nm fluorescence (AID 1094).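 Also: score merges spot fluorescence near 667 nm with spot signal-to-noise ratio.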 The settings on record: higher = more signal.
Assay [18] has as its system Noggin (protein binding on small-molecule microarray). Nature of the assay: Noggin binders on small-molecule microarray, primary screen, biochemical, 635/667 nm fluorescence (AID 1095).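 Also: score merges 667 nm feature fluorescence with signal to noise over triplicate slides.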 The settings on record: 635 nm fluorescence, higher = more signal.
Assay [19] addresses Neurogenic locus notch homolog protein 3 (Homo sapiens) (UniProt Q9UM47). Nature of the assay: NOTCH3 binders on small-molecule microarray, primary screen, biochemical, 635/667 nm fluorescence (AID 1096). The settings on record: NOTCH3 binding, 635 nm fluorescence, higher = more signal.
The nature of assay [20]: small-molecule microarray binders of probe aEGFR, primary screen, biochemical, biotinylated probe, 635/667 nm fluorescence (AID 1097).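 Also: probe is a biotinylated anti-EGFR antibody binding compounds printed on slides; score combines fluorescence near 667 nm and signal to noise of each spot.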 To be noted: higher = more signal.

Active and inactive are the calls of the source.

Sequence of Neurogenic locus notch homolog protein 3 (Homo sapiens) (Q9UM47 whole entry, looked up): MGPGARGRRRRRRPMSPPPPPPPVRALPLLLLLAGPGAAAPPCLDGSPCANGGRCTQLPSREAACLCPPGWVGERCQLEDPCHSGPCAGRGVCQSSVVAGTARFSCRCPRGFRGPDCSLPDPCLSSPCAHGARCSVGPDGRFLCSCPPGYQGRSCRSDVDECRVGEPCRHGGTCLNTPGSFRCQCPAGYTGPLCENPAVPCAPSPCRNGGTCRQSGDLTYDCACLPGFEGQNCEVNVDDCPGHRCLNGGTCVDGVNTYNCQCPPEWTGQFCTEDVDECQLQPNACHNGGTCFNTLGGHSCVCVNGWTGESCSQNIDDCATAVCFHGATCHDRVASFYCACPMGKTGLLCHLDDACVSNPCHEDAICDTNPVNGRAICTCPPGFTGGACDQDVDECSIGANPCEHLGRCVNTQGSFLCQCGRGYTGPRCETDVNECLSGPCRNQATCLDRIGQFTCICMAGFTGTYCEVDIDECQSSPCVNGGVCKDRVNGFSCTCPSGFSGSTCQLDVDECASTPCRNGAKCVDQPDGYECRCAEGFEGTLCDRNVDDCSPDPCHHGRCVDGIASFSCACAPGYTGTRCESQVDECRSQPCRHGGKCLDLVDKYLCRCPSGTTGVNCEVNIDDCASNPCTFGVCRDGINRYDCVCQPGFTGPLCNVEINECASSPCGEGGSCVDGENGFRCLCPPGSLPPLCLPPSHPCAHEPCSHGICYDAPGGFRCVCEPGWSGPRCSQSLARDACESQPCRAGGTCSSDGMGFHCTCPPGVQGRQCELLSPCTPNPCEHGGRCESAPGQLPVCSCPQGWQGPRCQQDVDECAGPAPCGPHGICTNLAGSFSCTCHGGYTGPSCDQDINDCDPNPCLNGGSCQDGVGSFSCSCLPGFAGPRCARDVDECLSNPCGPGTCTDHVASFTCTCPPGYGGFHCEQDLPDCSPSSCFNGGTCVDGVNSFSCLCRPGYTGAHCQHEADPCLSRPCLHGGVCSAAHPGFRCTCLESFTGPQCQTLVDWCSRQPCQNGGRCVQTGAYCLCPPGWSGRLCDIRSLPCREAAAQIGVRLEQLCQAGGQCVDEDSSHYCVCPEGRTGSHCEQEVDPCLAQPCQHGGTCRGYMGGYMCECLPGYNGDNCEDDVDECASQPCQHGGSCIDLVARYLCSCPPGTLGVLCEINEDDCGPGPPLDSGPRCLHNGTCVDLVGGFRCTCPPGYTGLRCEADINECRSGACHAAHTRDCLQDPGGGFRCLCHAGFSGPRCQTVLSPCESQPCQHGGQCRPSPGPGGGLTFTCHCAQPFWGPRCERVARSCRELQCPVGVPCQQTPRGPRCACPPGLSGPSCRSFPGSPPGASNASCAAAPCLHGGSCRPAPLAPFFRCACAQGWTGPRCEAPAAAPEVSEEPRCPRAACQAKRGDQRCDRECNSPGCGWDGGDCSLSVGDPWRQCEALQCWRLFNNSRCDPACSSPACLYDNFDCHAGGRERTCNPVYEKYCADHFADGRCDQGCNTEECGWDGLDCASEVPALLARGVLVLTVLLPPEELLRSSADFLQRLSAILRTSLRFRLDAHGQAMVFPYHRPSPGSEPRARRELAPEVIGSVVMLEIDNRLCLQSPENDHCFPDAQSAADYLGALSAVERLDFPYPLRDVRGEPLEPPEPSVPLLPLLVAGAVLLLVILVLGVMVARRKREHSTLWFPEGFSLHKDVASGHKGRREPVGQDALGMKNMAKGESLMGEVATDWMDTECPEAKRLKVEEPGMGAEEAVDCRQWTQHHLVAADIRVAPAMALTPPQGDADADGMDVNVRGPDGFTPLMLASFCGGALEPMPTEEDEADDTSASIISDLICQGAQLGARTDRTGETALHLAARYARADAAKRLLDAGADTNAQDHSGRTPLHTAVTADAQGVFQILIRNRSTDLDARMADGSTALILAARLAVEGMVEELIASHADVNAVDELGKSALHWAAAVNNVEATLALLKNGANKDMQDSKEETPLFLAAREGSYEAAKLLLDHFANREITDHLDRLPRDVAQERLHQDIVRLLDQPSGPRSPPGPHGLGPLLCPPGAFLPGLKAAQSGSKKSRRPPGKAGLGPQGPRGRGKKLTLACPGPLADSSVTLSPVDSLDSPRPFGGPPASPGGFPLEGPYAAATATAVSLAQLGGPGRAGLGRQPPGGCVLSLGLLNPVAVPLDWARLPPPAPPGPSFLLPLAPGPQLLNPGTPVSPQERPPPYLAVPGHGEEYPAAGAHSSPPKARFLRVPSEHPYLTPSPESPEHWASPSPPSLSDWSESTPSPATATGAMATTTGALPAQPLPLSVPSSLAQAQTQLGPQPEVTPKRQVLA

Turning to `COc1ccc([Si](C)(C)[C@@H]2[C@@H](CCO)O[C@]3(C(=O)N(Cc4cccc(N5C(=O)COc6ccccc65)c4)c4ccccc43)[C@H]2C)cc1`, the composite z-score in assay [1] is 0.0857; in assay [2] it was -0.183; in assay [3], -0.072; in assay [4], 0.492; in assay [5], 0.0822; in [6], 1.18. Also, the composite z-score was 0.818 in [7]; -0.287 in [9]; -0.164 in assay [10]; 0.896 in assay [11]; 1.61 in assay [15]; -0.124 in assay [17]. Besides, the composite z-score is -0.142 in assay [18], 0.528 in assay [19] and -0.0864 in assay [20]. For the same compound, the z-score in assay [8] was -1.22 (inactive); in assay [12], 3.01 (inactive); in [13], 1.09 (inactive); in assay [14] it was 36.8 (active); in assay [16] it was 0.685 (inactive).

As to `COC(=O)[C@@]1(Cc2ccc(OC)cc2)[C@H]2c3cc(C(=O)N4CCCC4)n(CCF)c3C[C@H]2CN1C(=O)c1ccccc1`, the composite z-score in [1] was 3.09; in [2] it was -0.334; in assay [3], 0.972; in [4] it was 1.44; in assay [5] it was 1.66; in assay [6], 2.27. In addition, the composite z-score in assay [7] turned out to be 1.43; in assay [9] it was 3.23; in assay [10], 3; in assay [11], 0.669; in assay [15], 3.56; in [17], 1.64. The values for the composite z-score in assay [18], in assay [19] and in assay [20] were -0.183, 1.12 and 1.37, respectively. In addition, the z-score in assay [8] is 1.37 (inactive); in [12], 0.366 (inactive); in assay [13], 1.13 (inactive); in assay [14], 0.4 (inactive); in assay [16], -1.09 (inactive).

On to `O=C1O[C@H](c2ccccc2)[C@H](c2ccccc2)N2[C@H]1[C@@H](C(=O)N1CCCCCCC1)[C@]1(C(=O)Nc3ccccc31)[C@H]2c1ccc(O)cc1`, for which the composite z-score in [1] was 4.2; in assay [2], 2.71; in assay [3] it was 1.1; in assay [4], 1.61; in assay [5] it was 1.83; in [6], 2.55. The composite z-score in [7] turned out to be 1.37; in assay [9], 3.92; in [10], 4.73; in [11] it was 1.55; in assay [15], 4.82; in [17] it was 2.02. Besides, the composite z-score in assay [18] turned out to be 2.26; in assay [19], 1.01; in assay [20], 1.5. The z-score in assay [8] is 0.168 (inactive); in assay [12] it was 0.532 (inactive); in assay [13], 0.556 (inactive); in assay [14], 0.874 (inactive); in assay [16], 0.248 (inactive).

As to `C=CCN1C(=O)[C@@]2(O[C@@H](CCn3cc([C@H](O)c4ccccc4)nn3)[C@H]([Si](C)(C)c3ccc(OC)cc3)[C@H]2C)c2cc(NC(=O)c3ccc(OC)cc3)ccc21`, the composite z-score in assay [1] stood at 0.027; in [2] it was 0.321; in assay [3], 0.0084; in assay [4], 0.0737; in assay [5], 0.147; in assay [6], 0.56. Besides, the composite z-score was 0.531 in assay [7]; 0.101 in [9]; 0.185 in assay [10]; 0.948 in assay [11]; 1.72 in assay [15]; -0.0615 in [17]. In addition, the composite z-score in assay [18] is 0.551; in [19] it was 0.422; in [20], -0.0564. Also, the z-score in [8] was -1.36 (inactive); in assay [12] it was 1.05 (inactive); in assay [13], 0.0445 (inactive); in assay [14], 0.7 (inactive); in assay [16] it was 0.859 (inactive).

Regarding `CCOC(=O)C[C@H]1[C@H](OC(=O)c2ccccc2-c2ccccc2)[C@@H](NC(=O)c2ccccc2)c2cc(OCCCO)ccc2N1C(=O)Cc1ccc(OC)cc1`, the composite z-score in [1] was -0.205; in assay [2], -0.0688; in [3], -0.0569; in assay [4], 0.149; in assay [5], 0.585; in [6] it was -0.323. The composite z-score in [7] was -0.191; in [9], -0.0579; in [10], -0.204; in assay [11], -0.175; in [15] it was 0.601; in assay [17], -0.0963. Besides, the composite z-score is -0.0496 in [18], -0.196 in assay [19] and -0.108 in assay [20]. The z-score in assay [8] was 0.57 (inactive); in assay [12], -0.211 (inactive); in assay [13], -0.0183 (inactive); in assay [14], 0.452 (inactive); in [16], -0.922 (inactive).

(Values after PubChem BioAssay.)
